The results in this text go back to PubChem BioAssay (NCATS).

The target in test [1] is Voltage-gated inwardly rectifying potassium channel KCNH2 (Homo sapiens) (UniProt Q12809). Briefly: qHTS Assay for Small Molecule Inhibitors of the Human hERG Channel Activity (AID 588834).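 Also: top concentration of the series differs between compounds; % is scaled to controls: 0 for no effect and ±100 for the full control effect; lower thallium flux fluorescence means stronger hERG block; nearly all actives have a fitted effect of over 50% in size.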 In short, it runs like this:
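Concentration-response qHTS measuring drop in thallium-sensitive dye signal. U2OS cells carrying BacMam hERG; compound exposure ~10 min, then stimulation buffer and 2 min read at 1 sec intervals.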
In general terms: Quantitative high-throughput screening tests each substance at several concentrations.

Test [2] deals with Luciferin 4-monooxygenase (Photinus pyralis) (UniProt P08659). Briefly: Biochemical firefly luciferase enzyme assay for NPC (AID 624030).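 Also: purified P. pyralis luciferase at 10 nM with luciferin and ATP substrate; 0% = DMSO and -100% = full luciferase inhibition by PTC124 control; nearly all actives have a fitted effect of over 70% in size.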 Put shortly: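 Direct inhibition of firefly luciferase enzyme (10 nM final, 50 mM Tris Acetate) assessed by luminescence within 5 minutes. Percent activity scaled between DMSO and PTC124 positive control, with concentration-effect curves classified by fit quality and response.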

A short description of test [3]: S16 Schwann cell viability assay (CellTiter-Glo assay) (AID 624031).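 Also: plate controls were DMSO-treated cells for no effect and cell-free wells for full effect; nearly all actives have a fitted effect of over 70% in size.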 Put shortly: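 Native S16 Schwann cells (rat), serum-containing medium, overnight attachment then 24 h drug exposure at 37 °C/5% CO2. CellTiter-Glo ATP signal; normalized to cell-free and vehicle wells.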
(In general: ATP-based viability assays read luminescence as a measure of living cells.)

The nature of test [4]: S16 Schwann cell PMP22 intronic element beta-lactamase assay (AID 624044; calls by dose curve;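 also: 0% = DMSO and -100% = potassium clavulanate positive control; nearly all actives have a fitted effect of over 15% in size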). In short, it runs like this: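 Rat S16 Schwann cells with beta-Lac driven by a PMP22 intronic element, compound-treated 24 h at 37 °C. LiveBLAzer FRET B/G read: 460 nm normalized to potassium clavulanate vs DMSO; 535 nm FRET as viability; concentration-effect curves classified.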
A short description of test [5]: qHTS of Trypanosoma Brucei Inhibitors: LOPAC Validation (AID 624147). Also: 0% is about no effect. Put shortly:
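In this concentration-response screen, enzyme-free wells defined baseline while DMSO plates tracked drift. Each reaction combined TbPYK, substrate, compound and 130 uM ADP for 45 min at room temperature. Kinase-Glo Plus luminescence gave the signal.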

Test [6] concerns the target Glucagon-like peptide 1 receptor (Homo sapiens) (UniProt P43220). Briefly: qHTS of GLP-1 Receptor Agonists: LOPAC Validation (AID 624148).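 Also: luminescence from a luciferase reporter switched on by cAMP; 0% is about no effect; higher luminescence signal means agonism.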 Put shortly: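 Agonism scored as increased luciferase luminescence driven by cAMP in HEK293 clones carrying GLP-1R. Cells settled 12 hours, received compound for 4-6 hr at 37 deg C, 5% CO2, and were read after 12 min detection reagent at RT.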

Test [7] in a line: qHTS of Nrf2 Activators: LOPAC Validation (AID 624149). Also: 0% is about no effect. In short, it runs like this:
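ARE reporter activation measured in AREc32 firefly luciferase cells after 24 hr compound exposure; Steady-Glo luminescence.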

Test [8] concerns the target Glutaminase kidney isoform, mitochondrial (Homo sapiens) (UniProt O94925). Briefly: qHTS for Inhibitors of Glutaminase (GLS): LOPAC Validation (AID 624146).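 Also: glutamate product detected by oxidase and peroxidase coupled Amplex red fluorescence gain; % is scaled to controls: 0 for no effect and ±100 for the full control effect; nearly all actives have a fitted effect of over 60% in size.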 Put shortly:
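Two-point fluorescence kinetic (t0, 30 min RT) for hKGA; glutamate detected via glutamate oxidase–HRP–Amplex Red. Substrate: 1 mM L-glutamine solution; buffer 45 mM KH2PO4, pH 8.2.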

In test [9] the target is Retinoic acid receptor RXR-alpha (Homo sapiens) (UniProt P19793). Briefly: qHTS assay for small molecule antagonists of retinoid X receptor alpha signaling (AID 588546; active = well fitted inhibition curve with a large enough effect in the signal ratio, with a control signal flat, not every such curve was filed as active; the % refers to the signal ratio; also: % is scaled to controls: 0 for no effect and ±100 for the full control effect). Conditions: HEK293T RXRa-UAS-bla, beta-lactamase ratio, antagonist mode. In short, it runs like this: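 Beta-lactamase reporter inhibition, read as CCF4 fluorescence ratio (ex 405, em 460/530 nm) after 2 h at RT. HEK293T UAS-bla cells, 2500/well, were stimulated with 9-cis-RA at 500 or 100 nM final alongside test compound for 18 h at 37 C.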

The target of test [10] is Thyroid hormone receptor beta (Homo sapiens) (UniProt P10828). Briefly: qHTS assay for small molecule antagonists of thyroid hormone receptor beta signaling (AID 588547; active = well fitted inhibition curve with a large enough effect in the signal ratio, with a control signal flat, not every such curve was filed as active; the % refers to the signal ratio;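 also: cells stimulated with 0.4 nM T3 agonist during compound exposure; % is scaled to controls: 0 for no effect and ±100 for the full control effect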). Conditions: TR-UAS-bla HEK293, beta-lactamase ratio, antagonist mode, 18 h. Put shortly: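 Inhibition of T3-driven (0.4nM final) beta-lactamase reporter activity was measured over 0.59 nM to 92 uM compound after 18 h at 37 C. The cells were GripTite HEK293 TR-UAS-bla in charcoal/dextran-stripped serum, with CCF4 ratio read-out and IC50 from Hill fits.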

Test [11] in a line: qHTS assay for small molecule agonists of the antioxidant response element (ARE) signaling pathway (AID 651741; active = well fitted activation curve with a large enough effect in the signal ratio; the % refers to the signal ratio; also: potency is read from the fitted curve at half-maximal effect). In short, it runs like this:
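Seeding 2,000 ARE-bla HepG2 cells per well preceded a 5 h incubation at 37 C/5% CO2 and a 16 h compound exposure at 37 C. Beta-lactamase reporter activity was then quantified by fluorescence after 2 h with LiveBLAzer B/G FRET substrate.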

Test [12] is described as follows: qHTS assay for small molecule activators of the p53 signaling pathway (AID 651743; active = well fitted activation curve with a large enough effect in the signal ratio, not every such curve was filed as active; the % refers to the signal ratio; also: % of control where 0% means no effect). Conditions: HCT-116 p53RE-bla, beta-lactamase FRET ratio, 16 h; stronger effect = higher value. In short, it runs like this: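 Screen for p53 pathway agonists uses stably transfected p53RE-bla HCT-116 cells, 4,000 per well, treated 16 h at 37 C with compounds in DMSO.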
Test [13] in a line: qHTS assay for small molecule activators of the nuclear factor-kappa B (NF-kB) signaling pathway (AID 651749; active = well fitted activation curve with a large enough effect in the signal ratio; the % refers to the signal ratio; also: % of control where 0% means no effect). Conditions: NF-kB-bla ME-180 cells, beta-lactamase FRET ratio, 16 h; stronger effect = higher value. In short, it runs like this: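 Stably transfected ME-180 line; NF-kB response element upstream of beta-lactamase. Treatment: compound or DMSO, 16 hr. Detection: fluorescent FRET substrate.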

A short description of test [14]: Cytotoxicity counterscreen for NFkB agonists and antagonists (AID 624476).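 Also: cells exposed to compound for 48 hours.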 Also: potency is read from the fitted curve at half-maximal effect.
Test [15] can be described thus: qHTS Assay for Identification of Small Molecule Agonists for NFkB Signaling Pathway. (AID 624478).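 Also: compounds tested together with TNF alpha at its EC50 of 10 pM; 0% is about no effect.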 In short, it runs like this: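 Cells carrying an NFkB response element-driven beta-lactamase gene are co-treated with compound and 10 pM TNF alpha for 5 h, and reporter activity is then read as 460 and 530 nm fluorescence.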
Test [16] is described as follows: qHTS Assay for Identification of Small Molecule Antagonists for NFkB Signaling Pathway. (AID 624479; calls by dose curve;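 also: pathway stimulated with TNF alpha; potency is read from the fitted curve at half-maximal effect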).
The nature of test [17]: Cell Proliferation Assay against the TMD8 Cell Line (AID 651645).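 Also: cells exposed to compound for 48 h before reading.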 Conditions: TMD8 DLBCL cell line proliferation/viability; at 46.1 µM (top of the series) unless noted. In short, it runs like this: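 Luminescent ATP read-out (CellTiter-Glo, 15 min RT) after 48 h compound exposure of log-growing TMD8 cells at 37C; percent activity scaled between DMSO as 100% and 9.2 uM bortezomib final as 0%.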

Test [18] is described as follows: Cell Proliferation Assay against the HBL1 Cell Line (AID 651646).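 Also: cells exposed to compound for 48 h before reading.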 Conditions: HBL1 DLBCL cells; at 46.1 µM (top of the series) unless noted. Put shortly:
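Luminescent ATP read-out (CellTiter-Glo) after 48 h compound exposure of HBL1 cells at 37 °C; percent activity was scaled between DMSO as 100% and 9.2 uM bortezomib (final) as 0%.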

Inconclusive results are not listed. Active and inactive are the calls of the source. Unless noted, calls follow the shape of the dose curve; as a rule, active = well fitted curve in the direction sought with a large enough effect; inconclusive = small, poorly fitted or top-dose-only effect, or another doubt; inactive = no such curve, though single readings can be large; an effect the other way counts as inactive or inconclusive.

Luciferin 4-monooxygenase (Photinus pyralis), sequence (P08659 whole entry, looked up): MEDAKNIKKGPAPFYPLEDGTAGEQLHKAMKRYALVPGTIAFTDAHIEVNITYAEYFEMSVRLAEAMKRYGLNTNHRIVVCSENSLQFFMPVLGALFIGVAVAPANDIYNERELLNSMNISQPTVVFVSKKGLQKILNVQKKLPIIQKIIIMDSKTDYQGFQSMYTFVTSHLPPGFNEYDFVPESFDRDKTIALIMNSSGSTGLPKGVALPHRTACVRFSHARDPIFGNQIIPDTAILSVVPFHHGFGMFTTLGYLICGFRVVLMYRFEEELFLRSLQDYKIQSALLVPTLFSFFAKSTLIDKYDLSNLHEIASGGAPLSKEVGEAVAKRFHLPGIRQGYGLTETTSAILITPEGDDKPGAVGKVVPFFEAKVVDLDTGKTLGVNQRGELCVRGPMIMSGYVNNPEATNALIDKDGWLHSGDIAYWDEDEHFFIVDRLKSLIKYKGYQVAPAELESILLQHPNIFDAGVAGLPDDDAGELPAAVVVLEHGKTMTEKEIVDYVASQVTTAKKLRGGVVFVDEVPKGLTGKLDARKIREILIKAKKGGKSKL
Glutaminase kidney isoform, mitochondrial (Homo sapiens), sequence (O94925 whole entry, looked up, canonical isoform): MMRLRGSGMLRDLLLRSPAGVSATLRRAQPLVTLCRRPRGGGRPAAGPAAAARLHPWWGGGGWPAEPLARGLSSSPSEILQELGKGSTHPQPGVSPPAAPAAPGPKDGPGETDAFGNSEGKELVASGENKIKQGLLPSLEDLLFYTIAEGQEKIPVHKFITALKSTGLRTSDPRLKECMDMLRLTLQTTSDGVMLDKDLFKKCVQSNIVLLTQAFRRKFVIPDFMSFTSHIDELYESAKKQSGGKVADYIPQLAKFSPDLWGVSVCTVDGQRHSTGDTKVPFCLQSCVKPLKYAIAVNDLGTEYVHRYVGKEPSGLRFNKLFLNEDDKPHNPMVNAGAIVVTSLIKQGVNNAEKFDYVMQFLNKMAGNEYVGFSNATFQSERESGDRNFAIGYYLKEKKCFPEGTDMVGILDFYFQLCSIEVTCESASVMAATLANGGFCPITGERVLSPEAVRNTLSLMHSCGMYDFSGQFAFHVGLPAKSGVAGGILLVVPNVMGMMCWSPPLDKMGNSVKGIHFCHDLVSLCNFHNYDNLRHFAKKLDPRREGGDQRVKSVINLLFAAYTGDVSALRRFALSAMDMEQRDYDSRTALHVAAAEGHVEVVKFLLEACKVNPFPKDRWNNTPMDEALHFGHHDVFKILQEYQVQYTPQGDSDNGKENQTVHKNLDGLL
Glucagon-like peptide 1 receptor (Homo sapiens), sequence (P43220 whole entry, looked up): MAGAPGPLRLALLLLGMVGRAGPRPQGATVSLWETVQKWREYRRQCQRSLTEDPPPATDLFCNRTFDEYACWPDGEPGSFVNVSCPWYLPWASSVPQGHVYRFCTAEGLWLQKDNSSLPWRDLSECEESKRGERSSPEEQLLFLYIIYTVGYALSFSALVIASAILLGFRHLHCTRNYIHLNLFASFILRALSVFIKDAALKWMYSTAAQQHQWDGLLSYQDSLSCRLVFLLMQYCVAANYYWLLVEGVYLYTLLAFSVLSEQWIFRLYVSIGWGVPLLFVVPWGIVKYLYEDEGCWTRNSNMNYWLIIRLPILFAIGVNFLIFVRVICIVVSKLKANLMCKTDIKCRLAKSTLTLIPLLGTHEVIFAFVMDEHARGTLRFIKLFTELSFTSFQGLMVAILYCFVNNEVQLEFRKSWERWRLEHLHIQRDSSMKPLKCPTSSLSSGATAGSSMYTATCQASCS
Voltage-gated inwardly rectifying potassium channel KCNH2 (Homo sapiens), sequence (Q12809 whole entry, looked up): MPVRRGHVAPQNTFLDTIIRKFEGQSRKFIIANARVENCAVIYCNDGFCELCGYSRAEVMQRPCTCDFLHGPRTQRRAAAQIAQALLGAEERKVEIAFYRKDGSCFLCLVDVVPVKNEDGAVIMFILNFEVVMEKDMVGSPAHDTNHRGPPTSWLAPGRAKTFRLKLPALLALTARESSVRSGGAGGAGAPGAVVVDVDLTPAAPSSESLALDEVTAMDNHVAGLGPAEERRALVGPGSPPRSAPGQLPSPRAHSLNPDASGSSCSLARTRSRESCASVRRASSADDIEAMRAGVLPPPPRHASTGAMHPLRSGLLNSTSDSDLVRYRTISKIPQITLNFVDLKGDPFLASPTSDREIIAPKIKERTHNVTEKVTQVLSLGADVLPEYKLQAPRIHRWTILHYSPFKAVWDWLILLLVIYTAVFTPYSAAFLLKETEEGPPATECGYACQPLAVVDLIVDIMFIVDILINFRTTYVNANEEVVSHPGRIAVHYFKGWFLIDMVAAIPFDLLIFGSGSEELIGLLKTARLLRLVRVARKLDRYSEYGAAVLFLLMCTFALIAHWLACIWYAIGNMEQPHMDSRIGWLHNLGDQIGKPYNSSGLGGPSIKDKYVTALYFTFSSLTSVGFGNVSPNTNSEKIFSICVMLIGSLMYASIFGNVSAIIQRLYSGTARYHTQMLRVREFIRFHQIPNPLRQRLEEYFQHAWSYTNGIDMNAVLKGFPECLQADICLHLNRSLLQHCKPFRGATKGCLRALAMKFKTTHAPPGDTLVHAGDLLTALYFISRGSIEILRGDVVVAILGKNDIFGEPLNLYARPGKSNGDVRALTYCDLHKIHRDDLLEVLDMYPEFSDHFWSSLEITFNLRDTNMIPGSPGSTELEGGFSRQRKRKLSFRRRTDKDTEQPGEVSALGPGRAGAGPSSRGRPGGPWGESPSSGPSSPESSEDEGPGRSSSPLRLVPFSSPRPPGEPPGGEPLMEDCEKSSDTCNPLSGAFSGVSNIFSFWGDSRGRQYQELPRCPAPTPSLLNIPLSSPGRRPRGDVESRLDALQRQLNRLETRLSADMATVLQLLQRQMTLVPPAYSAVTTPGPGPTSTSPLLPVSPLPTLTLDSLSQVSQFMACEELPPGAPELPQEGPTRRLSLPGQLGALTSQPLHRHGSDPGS
Retinoic acid receptor RXR-alpha (Homo sapiens), sequence (P19793 whole entry, looked up): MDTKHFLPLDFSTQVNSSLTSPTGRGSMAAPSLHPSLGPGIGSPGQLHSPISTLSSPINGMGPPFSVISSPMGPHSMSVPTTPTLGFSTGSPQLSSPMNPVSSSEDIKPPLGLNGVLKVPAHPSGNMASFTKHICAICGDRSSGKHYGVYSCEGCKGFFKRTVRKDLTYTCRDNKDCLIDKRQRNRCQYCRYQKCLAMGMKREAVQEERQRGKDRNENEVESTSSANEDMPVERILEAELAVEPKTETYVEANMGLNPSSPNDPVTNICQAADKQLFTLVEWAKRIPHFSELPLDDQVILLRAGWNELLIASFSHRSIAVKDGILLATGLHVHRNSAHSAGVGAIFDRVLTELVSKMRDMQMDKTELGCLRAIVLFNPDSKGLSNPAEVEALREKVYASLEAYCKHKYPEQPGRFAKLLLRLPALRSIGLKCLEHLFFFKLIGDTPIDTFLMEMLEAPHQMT
Thyroid hormone receptor beta (Homo sapiens), sequence (P10828 whole entry, looked up): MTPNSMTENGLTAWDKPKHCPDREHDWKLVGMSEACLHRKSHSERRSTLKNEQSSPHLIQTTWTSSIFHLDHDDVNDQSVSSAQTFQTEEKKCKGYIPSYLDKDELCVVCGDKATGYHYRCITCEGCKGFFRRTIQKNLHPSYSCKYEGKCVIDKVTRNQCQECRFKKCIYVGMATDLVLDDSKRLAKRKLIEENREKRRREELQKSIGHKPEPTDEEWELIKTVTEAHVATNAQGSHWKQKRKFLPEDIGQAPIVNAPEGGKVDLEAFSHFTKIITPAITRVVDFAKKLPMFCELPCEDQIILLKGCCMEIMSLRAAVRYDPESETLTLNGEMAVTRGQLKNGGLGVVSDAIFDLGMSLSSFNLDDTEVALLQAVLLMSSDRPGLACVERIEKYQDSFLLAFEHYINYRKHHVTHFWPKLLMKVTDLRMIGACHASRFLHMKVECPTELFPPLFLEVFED

On to `O=C1NCC2(CCN(CCc3ccccc3)CC2)O1`, for which the Potency entry in [1], in test [2], in [3] and in test [4] was “inactive” in each case. Besides, the compound was called inactive in test [5], in test [6] and in test [7].

`CC(C)NCC(O)COc1cccc2[nH]ccc12` (stereo not given): the Potency entry in test [1], in [2], in [3] and in test [8] was “inactive” in each case. Further, the call in [5] and in test [6] was inactive.

With `CC1(C)O[C@H]2C[C@@H]3[C@H]4CCC5=CC(=O)C=C[C@]5(C)[C@@]4(F)[C@@H](O)C[C@]3(C)[C@]2(C(=O)CO)O1`, the Potency result in test [1], in test [2], in test [3] and in test [4] was “inactive” in each case.

For the compound `C[C@@H](O)[C@H]1C(=O)N2C(C(=O)O)=C(S[C@@H]3CN[C@H](C(=O)N(C)C)C3)[C@H](C)[C@H]12`, the Potency entry in test [1], in test [2] and in [3] was “inactive” throughout.

Consider `CC[C@]1(O)C[C@@H]2CN(CCc3c([nH]c4ccccc34)[C@@](C(=O)OC)(c3cc4c(cc3OC)N(C)[C@H]3[C@@](O)(C(=O)OC)[C@H](OC(C)=O)[C@]5(CC)C=CCN6CC[C@]43[C@@H]65)C2)C1`, for which the Potency entry in test [1] was “inactive”.

Take `CCN(CC)CCOC(=O)c1ccc(N)cc1`: the Potency result in test [1], in test [2], in test [3] and in [8] was “inactive” in each case. Besides, the outcome in test [5], in test [6] and in test [7] was inactive.

For the compound `CN(C)CCC(c1ccccc1)c1ccccn1` (stereo not given), in test [9], the max response is -4.45% (inactive). In addition, the activity change % (negative = inhibition) in [10] is -6.32% (inactive). For the same compound, the Potency entry in [2], in test [3] and in test [8] was “inactive” each time. Further, the compound was called inactive in test [5] and in test [7]. The Potency in test [11] was 37600 nM (active). Further, the activation is 1.39% (inactive) in [12] and -0.458% (inactive) in test [13].

With `CC(=O)Nc1ccc([C@H](C)C(=O)Nc2ncc(C(C)C)s2)cc1`, the Potency in test [14] is 935 nM (active); in test [16], 335 nM (active). In addition, the result in [15] was inactive. Moreover, in [17], the viability (% of control) is -0.0002%. Moreover, the viability, percent of control in [18] came out at 33.5%.

For `N#C[C@H]1C[C@H]2C[C@@H]2N1C(=O)[C@@H](N)C12CC3CC(CC(O)(C3)C1)C2`, the Potency result in test [2] was “inactive”.

Regarding `COc1cc2ncnc(Nc3ccc(F)c(Cl)c3)c2cc1OCCCN1CCOCC1`, the Potency result in test [2], in test [4] and in test [14] was “inactive” in each case. In test [15], the compound was called inactive. For the same compound, the viability (% of control) in test [17] stood at 50.3%. For the same compound, the viability, percent of control in test [18] came to 40.3%.

Consider `Cc1cccc(C)c1OCC(C)N` (stereo not given), for which the Potency result in test [1], in test [2], in [3] and in [8] was “inactive” throughout. The compound was called inactive in [5], in test [6] and in test [7].

For the compound `CCCCCN(C)CCC(O)(P(=O)(O)O)P(=O)(O)O`, the Potency result in test [2], in [3], in test [4] and in test [8] was “inactive” in each case. The outcome in test [5], in test [6] and in [7] was inactive.

Consider `CCN(CC)C(=O)c1ccc(O)c(OC)c1`, for which the Potency entry in [1], in [2] and in test [3] was “inactive” each time. Also, the call in [5], in test [6] and in test [7] was inactive.
